The text below walks through data of PubChem BioAssay (EPA / NIEHS).

Records with an inconclusive call do not appear. The source made the active and inactive calls. The calls were made as follows, unless noted: active = hit-call score of the fitted dose curve at least 0.9, where 1 is the maximum; inactive = score below 0.9.

Assay [1] has as its target Paired box protein Pax-6 (Homo sapiens) (UniProt P26367). Briefly: ATG_Pax6_CIS: Attagene CIS-FACTORIAL HepG2 Assay for human Paired Box 6 (PAX6) (AID 2282956). Particulars: HepG2 CIS-FACTORIAL PAX6 reporter transcription, RNA readout; actives raise or lower the signal. The essentials: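 Fluorescent RT-PCR products separated by capillary electrophoresis report PAX6-linked promoter mRNA in HepG2 cells 24 h post-dose. Curves fitted bidirectionally, DMSO as negative control.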

Assay [2] can be described thus: ATG_PXRE_CIS: Attagene CIS-FACTORIAL HepG2 Assay for human Pregnane X Receptor Element (PXRE) (AID 2282957). To be noted: HepG2 Attagene CIS-FACTORIAL PXRE reporter, mRNA; actives raise or lower the signal. The essentials: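 Reporter transcripts under endogenous PXR-responsive cis-regulation quantified from total RNA of transfected HepG2 cells 24 h post-dosing, via RT-PCR with fluorescent primer extension and capillary electrophoresis. Gain or loss of signal fitted against DMSO baseline.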

Assay [3] is described as follows: ATG_PPRE_CIS: Attagene CIS-FACTORIAL HepG2 Assay for human Peroxisome Proliferator-activated Response Element (PPRE) (AID 2282958). Particulars: HepG2 PPRE cis-element reporter, Attagene transcription factor profiling; actives raise or lower the signal. The essentials:
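PPRE activity in HepG2: transient cis-reporter transfection, 24 h compound incubation, reporter mRNA by RT-PCR and CE fluorescence; gain/loss fitted against DMSO.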

Assay [4] can be described thus: ATG_RORE_CIS: Attagene CIS-FACTORIAL HepG2 Assay for human RAR-related Orphan Receptor Element (RORE) (AID 2282959). Particulars: HepG2 Attagene cis-factorial RORE reporter, mRNA; actives raise or lower the signal. The gist of the method:
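A 24-hour exposure of transfected HepG2 hepatoma cells precedes RNA isolation and reporter RT-PCR. Labeled products are digested with HpaI and resolved by capillary electrophoresis, with gain or loss of signal scored relative to DMSO.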

The nature of assay [5]: ATG_Sox_CIS: Attagene CIS-FACTORIAL HepG2 Assay for human SRY-box transcription factor (SOX) (AID 2282960). Particulars: HepG2 Attagene cis-factorial SOX reporter, mRNA; actives raise or lower the signal. The gist of the method:
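HepG2, cis reporter units, 24 h exposure. Reporter mRNA: RT-PCR → FAM labelling → HpaI → CE fluorescence. Bidirectional fit vs DMSO.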

In assay [6] the target is Transcription factor Sp1 (Homo sapiens) (UniProt P08047). In words: ATG_Sp1_CIS: Attagene CIS-FACTORIAL HepG2 Assay for human Specificity Protein 1 (Sp1) (AID 2282961). To be noted: HepG2 Sp1 cis-reporter transcription, actives raise or lower the signal. The essentials: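 Liver-derived HepG2 cells, cis-element reporter library, 24 h treatment; RNA isolated, cDNA amplified with reporter-specific primers, FAM-labeled fragments sized on capillary analyzer. DMSO baseline, bidirectional curve fit.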

Assay [7] is described as follows: ATG_SREBP_CIS: Attagene CIS-FACTORIAL HepG2 Assay for human Sterol Regulatory Element Binding (SREBP) (AID 2282962). To be noted: HepG2 Attagene cis-factorial SREBP reporter, mRNA; actives raise or lower the signal. The essentials:
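Endogenous factor activity is measured in HepG2 through multiplexed reporter units under cis-element control. Following a 24 h incubation, reporter transcripts are reverse-transcribed, PCR-amplified and sized by capillary electrophoresis; activity is fitted in both directions relative to DMSO.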

Assay [8] concerns the target Signal transducer and activator of transcription 3 (Homo sapiens) (UniProt P40763). Briefly: ATG_STAT3_CIS: Attagene CIS-FACTORIAL HepG2 Assay for human Signal Transducer and Activator of Transcription 3 (STAT3) (AID 2282963). To be noted: HepG2, Attagene cis-factorial STAT3 reporter transcription; actives raise or lower the signal. The essentials:
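Fluorescence intensity of 6-FAM-labelled reporter fragments, separated by capillary electrophoresis after RT-PCR, gave the signal. Cells were HepG2 transfected with cis-element reporter units and treated 24 h; fitting was bidirectional relative to DMSO.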

A short description of assay [9]: ATG_TA_CIS: Attagene CIS-FACTORIAL HepG2 Assay for human TA Basal Promoter (AID 2282964). To be noted: HepG2 Attagene CIS-factorial TA basal promoter reporter; actives raise or lower the signal. The gist of the method:
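Background internal-marker endpoint from a 52-component HepG2 cis-reporter panel. Cells treated 24 h; reporter transcripts quantified via RT-PCR and CE fluorescence against DMSO baseline.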

Assay [10] in a line: ATG_TCF_b_cat_CIS: Attagene CIS-FACTORIAL HepG2 Assay for human T-Cell-Factor with beta-catenin (TCF/b-cat) (AID 2282965). Particulars: HepG2 TCF/beta-catenin cis-reporter transcription, actives raise or lower the signal. The gist of the method:
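Cells of the HepG2 line carry transiently transfected reporter units whose promoters respond to endogenous factors. Twenty-four hours post-dosing, reporter mRNA induction is measured by fluorescent RT-PCR and capillary electrophoresis, with DMSO as baseline.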

The nature of assay [11]: ATG_TAL_CIS: Attagene CIS-FACTORIAL HepG2 Assay for human TAL Basal Promoter (AID 2282966).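 Also: background control endpoint measuring basal TAL promoter reporter mRNA not a specific factor.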 To be noted: HepG2 Attagene cis-factorial TAL promoter reporter; actives raise or lower the signal. The gist of the method:
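Background-control endpoint: basal TAL promoter reporter transcripts in transiently transfected HepG2, measured 24 h after dosing. Read-out by RT-PCR with fluorescent primer extension and capillary electrophoresis; gain or loss of signal fitted relative to DMSO.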

A short description of assay [12]: ATG_TGFb_CIS: Attagene CIS-FACTORIAL HepG2 Assay for human Transforming Growth Factor (TGF) (AID 2282967). Particulars: HepG2 Attagene CIS TGFb reporter, mRNA transcription; actives raise or lower the signal. The gist of the method: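 Liver HepG2 line, cis-factorial reporter panel, 24 h dosing. Quantitation: RT-PCR products labeled with 6-FAM, cut with HpaI, resolved by capillary electrophoresis; DMSO-referenced bidirectional analysis.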

The nature of assay [13]: ATG_VDRE_CIS: Attagene CIS-FACTORIAL HepG2 Assay for human Vitamin D Receptor Element (VDRE) (AID 2282968). To be noted: HepG2 VDRE cis-reporter transcription, actives raise or lower the signal. The essentials:
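Compounds were applied for 24 h to HepG2 cells transfected with promoter-regulated reporter units. Total RNA was reverse-transcribed, and reporter amplicons were fluorescently labelled and sized by capillary electrophoresis.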

The target in assay [14] is Estrogen receptor (Homo sapiens) (UniProt P03372). In words: ATG_ERa_TRANS: Attagene TRANS-FACTORIAL HepG2 Assay for human Estrogen Receptor alpha (ERa) (AID 2282970; active = hit-call score of the fitted dose curve at least 0.9, where 1 is the maximum). Particulars: HepG2 Attagene TRANS ERa GAL4 reporter, mRNA. The gist of the method: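 Reporter transcripts were measured 24 h after dosing by RT-PCR with fluorescent primer extension and capillary electrophoresis. The system is transiently transfected HepG2 expressing exogenous NR-Gal4 chimeras driving GAL4-UAS reporters; DMSO is the baseline.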

The target of assay [15] is Steroid hormone receptor ERR1 (Homo sapiens) (UniProt P11474). Briefly: ATG_ERRa_TRANS: Attagene TRANS-FACTORIAL HepG2 Assay for human Estrogen-Related Receptor alpha (ERRa) (AID 2282971; active = hit-call score of the fitted dose curve at least 0.9, where 1 is the maximum). Particulars: HepG2 Attagene TRANS reporter, ERRa transactivation. The gist of the method:
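Reporter transcripts from ERRa-Gal4 chimera activity measured in transiently transfected human HepG2 cells 24 hours after dosing, using RT-PCR with 6-FAM primer extension, HpaI digestion and capillary electrophoresis; DMSO is baseline.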

The target in assay [16] is X-box-binding protein 1 (Homo sapiens) (UniProt P17861). Briefly: ATG_Xbp1_CIS: Attagene CIS-FACTORIAL HepG2 Assay for human X-box Binding Protein 1 (XBP1) (AID 2282972). To be noted: HepG2 XBP1 cis-element reporter, Attagene multiplex; actives raise or lower the signal. The gist of the method:
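Multiplexed cis-reporter readout in transfected HepG2 liver cells. Exposure lasted 24 hours. Activity in either direction was fitted against DMSO as negative control and baseline.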

Assay [17] can be described thus: ATG_GAL4_TRANS: Attagene TRANS-FACTORIAL HepG2 Assay for GAL4 (Internal Marker) (AID 2282976; active = hit-call score of the fitted dose curve at least 0.9, where 1 is the maximum). Particulars: HepG2 Attagene TRANS GAL4 internal marker reporter. The essentials: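 In transfected human HepG2 liver cells dosed 24 h, GAL4 reporter mRNA serves as a baseline marker. Detection by RT-PCR with fluorescent capillary electrophoresis, activity fitted upward relative to DMSO.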

Assay [18] has as its target Nuclear receptor subfamily 1 group I member 3 (Homo sapiens) (UniProt Q14994). In words: ATG_CAR_TRANS: Attagene TRANS-FACTORIAL HepG2 Assay for human Constitutive Androstane Receptor (CAR) (AID 2282969; active = hit-call score of the fitted dose curve at least 0.9, where 1 is the maximum;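 also: activators raise reporter mRNA above DMSO so AC50 marks induction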). To be noted: HepG2 Attagene TRANS-FACTORIAL CAR reporter. The essentials:
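Transiently transfected HepG2, multiplex TRANS reporters (CAR-Gal4 chimera driving GAL4-UAS reporter). 24 h dosing. Readout: reporter transcript by RT-PCR + capillary electrophoresis, fluorescence intensity; positive direction vs DMSO.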

Assay [19] in a line: ATG_M_19_TRANS: Attagene TRANS-FACTORIAL HepG2 Assay for M19 Transcription Factor (Internal Marker) (AID 2282974; active = hit-call score of the fitted dose curve at least 0.9, where 1 is the maximum). To be noted: HepG2 Attagene TRANS-FACTORIAL M19 internal marker reporter. The gist of the method: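 Transfected HepG2 (GAL4-UAS MRTUs), 24 h compound, TriZol RNA, DNase-treated RT, reporter PCR, FAM label, HpaI digest, CE fluorescence; gain vs DMSO.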

Chain of Steroid hormone receptor ERR1 (Homo sapiens) (P11474 whole entry, looked up, the tested form may be a part): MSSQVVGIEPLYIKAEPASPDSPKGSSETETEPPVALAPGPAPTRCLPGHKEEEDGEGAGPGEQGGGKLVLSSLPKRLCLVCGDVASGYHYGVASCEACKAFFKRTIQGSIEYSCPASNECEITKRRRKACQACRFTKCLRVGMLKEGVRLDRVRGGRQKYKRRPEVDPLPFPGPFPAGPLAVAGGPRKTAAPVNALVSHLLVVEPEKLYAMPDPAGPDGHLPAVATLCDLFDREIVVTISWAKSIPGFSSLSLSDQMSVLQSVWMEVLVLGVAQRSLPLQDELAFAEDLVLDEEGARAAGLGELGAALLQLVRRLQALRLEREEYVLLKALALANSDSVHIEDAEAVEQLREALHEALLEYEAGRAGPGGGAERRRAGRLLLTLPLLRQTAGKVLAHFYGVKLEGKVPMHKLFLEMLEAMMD
Chain of Nuclear receptor subfamily 1 group I member 3 (Homo sapiens) (Q14994 whole entry, looked up, the tested form may be a part): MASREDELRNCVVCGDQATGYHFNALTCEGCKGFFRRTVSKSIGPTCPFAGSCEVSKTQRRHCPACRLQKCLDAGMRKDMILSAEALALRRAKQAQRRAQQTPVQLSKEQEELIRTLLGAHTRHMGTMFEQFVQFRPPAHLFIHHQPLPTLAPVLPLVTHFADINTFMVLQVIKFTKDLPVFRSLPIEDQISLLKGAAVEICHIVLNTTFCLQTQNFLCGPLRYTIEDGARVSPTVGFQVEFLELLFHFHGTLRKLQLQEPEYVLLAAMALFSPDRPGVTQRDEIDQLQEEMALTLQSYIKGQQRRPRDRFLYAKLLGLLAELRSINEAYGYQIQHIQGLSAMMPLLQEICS
Chain of Signal transducer and activator of transcription 3 (Homo sapiens) (P40763 whole entry, looked up, the tested form may be a part): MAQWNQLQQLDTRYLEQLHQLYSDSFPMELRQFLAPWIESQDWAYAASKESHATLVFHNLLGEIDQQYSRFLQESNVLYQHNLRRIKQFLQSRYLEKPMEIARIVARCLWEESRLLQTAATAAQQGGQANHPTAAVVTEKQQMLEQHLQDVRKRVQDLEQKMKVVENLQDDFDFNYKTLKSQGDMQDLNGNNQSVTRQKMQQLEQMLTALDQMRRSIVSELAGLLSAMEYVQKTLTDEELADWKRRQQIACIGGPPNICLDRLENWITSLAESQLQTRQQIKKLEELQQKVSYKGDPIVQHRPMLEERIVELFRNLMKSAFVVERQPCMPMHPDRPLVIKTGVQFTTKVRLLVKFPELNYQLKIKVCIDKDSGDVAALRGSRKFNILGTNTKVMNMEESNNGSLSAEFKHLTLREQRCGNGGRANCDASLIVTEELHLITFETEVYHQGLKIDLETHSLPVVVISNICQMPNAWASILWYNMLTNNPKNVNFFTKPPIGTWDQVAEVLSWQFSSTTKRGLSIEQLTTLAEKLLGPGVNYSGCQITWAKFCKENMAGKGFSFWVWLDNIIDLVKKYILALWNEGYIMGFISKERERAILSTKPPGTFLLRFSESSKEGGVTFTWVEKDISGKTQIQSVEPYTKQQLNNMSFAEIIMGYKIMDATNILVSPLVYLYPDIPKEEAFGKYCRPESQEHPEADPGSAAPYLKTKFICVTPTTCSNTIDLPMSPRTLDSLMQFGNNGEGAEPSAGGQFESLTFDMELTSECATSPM
Chain of X-box-binding protein 1 (Homo sapiens) (P17861 whole entry, looked up): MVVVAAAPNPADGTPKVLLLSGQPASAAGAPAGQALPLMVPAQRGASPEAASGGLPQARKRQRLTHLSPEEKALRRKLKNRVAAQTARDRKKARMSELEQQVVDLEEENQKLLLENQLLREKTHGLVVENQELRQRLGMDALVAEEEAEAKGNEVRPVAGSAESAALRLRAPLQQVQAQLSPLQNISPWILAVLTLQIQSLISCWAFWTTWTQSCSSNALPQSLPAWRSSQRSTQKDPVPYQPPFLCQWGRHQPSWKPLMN
Chain of Transcription factor Sp1 (Homo sapiens) (P08047 whole entry, looked up, the tested form may be a part): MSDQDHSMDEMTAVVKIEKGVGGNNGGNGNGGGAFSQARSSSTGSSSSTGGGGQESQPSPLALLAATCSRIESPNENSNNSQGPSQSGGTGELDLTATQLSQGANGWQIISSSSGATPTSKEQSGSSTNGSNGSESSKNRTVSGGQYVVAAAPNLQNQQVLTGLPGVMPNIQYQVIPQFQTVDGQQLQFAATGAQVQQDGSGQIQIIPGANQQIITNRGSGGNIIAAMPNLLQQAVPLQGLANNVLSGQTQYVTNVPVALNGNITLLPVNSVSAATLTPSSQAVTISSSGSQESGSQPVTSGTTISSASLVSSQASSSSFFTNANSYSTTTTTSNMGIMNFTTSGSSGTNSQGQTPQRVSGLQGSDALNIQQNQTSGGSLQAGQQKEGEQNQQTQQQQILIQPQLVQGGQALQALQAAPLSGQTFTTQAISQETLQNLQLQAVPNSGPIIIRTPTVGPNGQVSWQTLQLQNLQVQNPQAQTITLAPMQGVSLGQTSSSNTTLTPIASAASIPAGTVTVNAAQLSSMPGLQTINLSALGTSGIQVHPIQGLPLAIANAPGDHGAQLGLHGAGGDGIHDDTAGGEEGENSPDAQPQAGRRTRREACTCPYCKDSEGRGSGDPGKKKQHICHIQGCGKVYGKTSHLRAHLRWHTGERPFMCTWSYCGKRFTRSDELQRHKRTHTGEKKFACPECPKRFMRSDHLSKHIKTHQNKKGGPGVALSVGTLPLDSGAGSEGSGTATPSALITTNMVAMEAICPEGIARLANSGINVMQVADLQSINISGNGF
Chain of Estrogen receptor (Homo sapiens) (P03372 whole entry, looked up, the tested form may be a part): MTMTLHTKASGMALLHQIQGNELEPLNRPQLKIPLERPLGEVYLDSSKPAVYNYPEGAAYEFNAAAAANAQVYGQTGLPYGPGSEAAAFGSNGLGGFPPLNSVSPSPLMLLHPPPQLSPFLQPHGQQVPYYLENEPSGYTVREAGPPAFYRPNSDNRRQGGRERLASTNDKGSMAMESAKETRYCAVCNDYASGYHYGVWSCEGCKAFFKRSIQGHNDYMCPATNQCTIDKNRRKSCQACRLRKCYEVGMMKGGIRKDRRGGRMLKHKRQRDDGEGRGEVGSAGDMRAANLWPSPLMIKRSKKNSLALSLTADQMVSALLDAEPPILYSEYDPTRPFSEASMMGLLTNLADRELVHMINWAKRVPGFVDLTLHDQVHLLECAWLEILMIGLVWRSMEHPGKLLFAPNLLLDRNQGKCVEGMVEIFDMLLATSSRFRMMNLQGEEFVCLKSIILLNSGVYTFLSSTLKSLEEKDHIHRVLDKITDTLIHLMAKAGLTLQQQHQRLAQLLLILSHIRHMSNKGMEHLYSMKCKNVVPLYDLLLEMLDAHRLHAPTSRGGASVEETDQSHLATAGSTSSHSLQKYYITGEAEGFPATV
Chain of Paired box protein Pax-6 (Homo sapiens) (P26367 whole entry, looked up): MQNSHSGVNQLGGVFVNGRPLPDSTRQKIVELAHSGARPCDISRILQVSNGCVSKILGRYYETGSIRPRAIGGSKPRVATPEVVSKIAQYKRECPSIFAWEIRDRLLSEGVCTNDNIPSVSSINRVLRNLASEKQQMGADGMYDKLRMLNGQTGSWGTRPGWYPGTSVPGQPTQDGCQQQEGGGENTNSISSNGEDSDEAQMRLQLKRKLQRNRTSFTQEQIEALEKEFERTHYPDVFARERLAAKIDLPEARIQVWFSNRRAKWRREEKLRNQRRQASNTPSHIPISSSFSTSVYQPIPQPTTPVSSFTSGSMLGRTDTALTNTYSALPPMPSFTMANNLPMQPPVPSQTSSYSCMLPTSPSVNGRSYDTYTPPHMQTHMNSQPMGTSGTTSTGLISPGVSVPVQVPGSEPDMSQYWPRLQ

`COc1cc(C=O)cc2c1[C@H](COC(N)=O)[C@]1(OC(C)=O)ON2C[C@H]2[C@@H]1N2C(C)=O`: the result in [1], in assay [3], in [4], in [5], in assay [6] and in assay [7] was inactive. In addition, the compound was called inactive in [14], in [15] and in [17]. Also, the concentration at half-maximal activity (AC50) (commonly the midpoint of the concentration-response curve, whichever way the signal moves) in [2] was 8.47 µM (active); in [8] it was 33.4 µM (active); in [9] it was 0.0965 µM (active); in assay [10], 0.157 µM (active); in assay [11], 57.3 µM (active); in [12], 60.4 µM (active). Further, the concentration at half-maximal activity (AC50) in [13] was 0.146 µM (active); in [16], 33.4 µM (active).
Regarding `Brc1ccc(Oc2ccccc2)cc1`, the compound was called inactive in assay [1], in assay [2], in [3], in assay [4], in assay [5] and in [8]. Moreover, the outcome in assay [9], in assay [10], in assay [11], in [12], in assay [13] and in assay [14] was inactive. Further, the compound was classed as inactive in assay [16]. The concentration at half-maximal activity (AC50) is 100 µM (active) in [6] and 149 µM (active) in assay [7].
Regarding `CC(O)CCO` (centres undefined), the compound was called inactive in [1], in assay [3], in assay [4], in [5], in assay [6] and in assay [7]. The outcome in assay [8], in assay [9], in [10], in assay [11], in assay [12] and in assay [13] was inactive. The result in assay [18] and in assay [16] was inactive. Further, the AC50 in assay [2] is 27 µM (active).
Consider `[O-][Cl+]O`, for which the outcome in assay [1], in [2], in assay [3], in assay [4], in assay [5] and in assay [6] was inactive. For the same compound, the compound was called inactive in [7], in assay [8], in assay [9], in assay [10], in assay [11] and in assay [12]. For the same compound, the result in assay [13], in assay [14], in [15], in assay [16], in assay [19] and in assay [17] was inactive.
As for `O=P(OCCCl)(OCCCl)OCCCl`, the result in [1], in assay [3], in assay [4], in assay [5], in assay [6] and in assay [7] was inactive. In addition, the call in assay [8], in [9], in assay [10], in [11], in [12] and in assay [13] was inactive. Further, the compound was classed as inactive in assay [18], in assay [15], in [16], in assay [19] and in assay [17]. Moreover, the AC50 in [2] was 43.6 µM (active).
As to `O=[N+]([O-])C(Br)(CO)CO`, the half-maximal activity concentration (AC50) in [1] is 100 µM (active); in assay [2], 158 µM (active); in assay [4], 100 µM (active); in assay [5] it was 170 µM (active); in assay [6], 145 µM (active); in assay [10], 100 µM (active). Also, the concentration at half-maximal activity (AC50) is 23.4 µM (active) in assay [12], 127 µM (active) in assay [13] and 145 µM (active) in assay [16]. For the same compound, the call in assay [3], in assay [7], in assay [8], in assay [9], in assay [11] and in [18] was inactive. In addition, the outcome in assay [14] was inactive.
With `Clc1ccc(C(c2ccc(Cl)cc2)C(Cl)Cl)cc1`, the AC50 is 62.7 µM (active) in assay [1]; 8.73 µM (active) in assay [2]; 59.8 µM (active) in assay [6]; 56.4 µM (active) in assay [7]; 15.7 µM (active) in assay [13]; 16.2 µM (active) in assay [14]. Besides, the AC50 in [16] was 56.2 µM (active). Also, the compound was called inactive in assay [3], in assay [4], in assay [5], in assay [8], in assay [9] and in assay [10]. The call in [11], in [12], in assay [18], in assay [19] and in assay [17] was inactive.
With `CCCCC(CC)COC(=O)c1ccc(C(=O)OCC(CC)CCCC)c(C(=O)OCC(CC)CCCC)c1` (centres undefined), the compound was called inactive in assay [1], in assay [2], in assay [3], in [4], in [5] and in [6]. Also, the outcome in [7], in [8], in assay [9], in assay [10], in assay [11] and in assay [12] was inactive. Moreover, the compound was classed as inactive in assay [13], in [18], in assay [16], in assay [19] and in [17].
